Assay results: ChEMBL document CHEMBL3433997, “St. Jude Leishmania screening dataset” (2016)

Target: Glucose transporter (Leishmania mexicana) (UniProt O61059)
Experiment: ST_JUDE_LEISH: Cytotoxicity at 2uM final concentration against transgenic Leishmania Mexicana promastigotes LmGT2 that are glucose transport deficient and complemented with the L. Mexicana glucose transporter 2. Activity is measured by DNA content using SYBR green in vitro
Type: functional

Row | SMILES | inhibition
1 | CCC[C@@H]([C@@H](CC1CCCCC1)C(=O)N[C@@H](CCOC(=O)NCC)C(=O)Nc1nccs1)N(O)C=O | 9.7%
2 | Oc1cc(-c2nc(-c3ccccc3)[nH]c2-c2ccncc2)ccc1Cl | 1.44%
3 | CC(=O)c1c(Cc2ccccc2Cl)c[nH]c1C | -1.32%
4 | CCOC(=O)c1ccc(NC(=O)NC2CCN(CCCCCNC(=O)/C=C/c3ccc(Cl)c(Cl)c3)C2)cc1 (centres undefined) | 0.92%
5 | O=C(Nc1ccc(OC2CCN(Cc3ccsc3)CC2)c(Cl)c1)c1ccco1 | 4.7%
6 | Oc1ccc2[nH]c(-c3ccc(OC(F)(F)F)cc3)nc2c1CNC1CCCC1 | 3.64%
7 | CS(=O)(=O)Nc1ccc2c(C3CCN(CCC4CCN(C(=O)/C=C/c5ccc(Cl)c(Cl)c5)CC4)CC3)c[nH]c2c1 | 4.12%
8 | CC(C)c1ccc(NC(=O)c2ccc(C(=O)NC3CCN(Cc4ccccc4)CC3)cc2)cc1 | -1.3%
9 | Cc1nc(N)nc(N)c1-c1ccc(Br)cc1 | 7.53%
10 | CCC(NC(=O)c1ccccc1NC(=O)c1ccc(C)cc1)C(=O)OC (centres undefined) | 0.97%
11 | COc1cccc(NC(=O)N2CCOC(CCN3CCC4(CCc5ccccc54)CC3)(c3ccc(Cl)c(Cl)c3)C2)c1 (centres undefined) | 1.65%
12 | CC(C)C1CCc2nc(N)nc(N)c2C1 (centres undefined) | 0.91%
13 | Nc1nc(N)c2c3c(ccc2n1)NCCC3 | -0.59%
14 | CNc1ccc(CNCc2cccc(-c3ccc(-c4nc5ccccc5[nH]4)s3)c2)cc1 | 0.87%
15 | N#CC(c1ccc(Cl)cc1)c1ccc2c(C(F)(F)F)cc(C(F)(F)F)nc2n1 (centres undefined) | 0.92%
16 | O=S(=O)(c1ccccc1)n1ccc2cc(Nc3ncnc4cc(C#C[C@H]5CCCN5)sc34)ccc21 | -0.2%
17 | Oc1cc(Nc2ccnc3cc(I)ccc23)ccc1F | 0.37%
18 | Cc1ccc(Nc2nc(C)cc(Nc3cccc(NS(C)(=O)=O)c3)n2)cc1 | 9.23%
19 | Cc1ccc(S(=O)(=O)N(CCCNCc2cccc(O)c2)c2ccccc2)cc1 | 7.86%
20 | CC[C@@]1(O)C(=O)OCc2c1cc1n(c2=O)Cc2c-1nc1cc3c(cc1c2CN1CCN(C)CC1)OCCO3 | 3.83%
21 | Cc1cc(S(=O)(=O)N2CCCCC(c3ccc(C(F)(F)F)cc3)=N2)c(Cl)cc1Cl | -1.4%
22 | COc1ccc2c(NN=CC=Cc3ccccc3)ccnc2c1 | 11.6%
23 | Cc1ccc(O)cc1Nc1ccnc2cc(-c3cccc(CNCCS(C)(=O)=O)c3)ccc12 | -3.77%
24 | COc1ccc(-c2ccc(NC(=O)c3ccc(C#N)cc3)cc2)cc1CNC(C)C | 2.38%
